# Reference: PubChem BioAssay
# “And” between values parts separate entries of the source, which are not always exact repeats. Identical values can stand only once. Inconclusive results are not listed. For some assays here: Measured potencies and affinities stand elsewhere. The source made the active and inactive calls. Unless noted, cut-off not given; nearly all actives show AC50 up to about 26 µM.
# What was measured:
# [1] = restoration of touch response, mutant HTT neurons – whole organism, C. elegans mechanosensory neurons, N-terminal huntingtin (AID 1599); conditions: C. elegans polyQ-huntingtin mechanosensory neurons, stronger effect = higher value
# [2] = GFP-Q80 aggregate reduction, neuronal-like cells, cell-based, NGF-treated PC12, GFPQ80 (AID 1614); conditions: PC12 NGF-treated GFP-polyQ80 inclusion reduction;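 further: lower means fewer inclusions and 0 means no inclusions at all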
# [3] = 75Q-TubH aggregate inhibition, S. cerevisiae, yeast (AID 1616); conditions: S. cerevisiae 75Q-TubH polyglutamine aggregation suppression; stronger effect = higher value
# [4] = compounds altering viability of human ES cells (AID 493140; call rule not given here;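 further: cells exposed to compounds for four days before counting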); conditions: human embryonic stem cell survival screen; stronger effect = higher value
# [5] = viability loss in pontine glioma line – cell-based, SU-DIPG-XVII, MIPE5.0, CellTiter-Glo, qHTS, dose response (AID 1347060); conditions: CellTiter-Glo ATP luminescence;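 on AC50: cells exposed to compound for 48 hours before viability readout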
# [6] = viability loss in pontine glioma line – cell-based, SU-DIPG-XIII, MIPE4.0, CellTiter-Glo, qHTS, dose response (AID 1347061; cut-off not given, nearly all actives have AC50 up to about 37 µM;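 further: cells exposed to compound for 48 hours before readout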); conditions: CellTiter-Glo ATP luminescence
# [7] = viability loss in pontine glioma line – cell-based, JHH-DIPG-1, MIPE4.0, CellTiter-Glo, qHTS, dose response (AID 1347062; cut-off not given, nearly all actives have AC50 up to about 27 µM;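 on AC50: cells exposed to compound for two days before readout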); conditions: JHH-DIPG-1 viability, CellTiter-Glo ATP luminescence
# [8] = viability loss in pontine glioma line – cell-based, SU-DIPG-IV, MIPE4.0, CellTiter-Glo, qHTS, dose response (AID 1347063; cut-off not given, nearly all actives have AC50 up to about 30 µM;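 further: compound exposure lasted 48 hours before the viability readout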); conditions: CellTiter-Glo ATP luminescence
# [9] = viability loss in pontine glioma line – cell-based, SU-DIPG-XXV, MIPE5.0, CellTiter-Glo, qHTS, dose response (AID 1347065); conditions: CellTiter-Glo ATP luminescence;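 further: cells exposed to compound for 48 hours before ATP readout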
# [10] = growth inhibition of DIPG cells – cell-based, MIPE4.0 library, CellTiter-Glo luminescence, qHTS (AID 1347066; cut-off not given, nearly all actives have AC50 up to about 30 µM;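 further: cells exposed to compound for 48 hours before readout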); conditions: SU-DIPG-VI viability, CellTiter-Glo ATP luminescence
# [11] = tested on: Hepatitis C virus NS3 helicase; assay: blockers of NS3h binding to ssDNA – biochemical, fluorescence polarization, LOPAC1280 library, primary screen (AID 687035; in the data active means inhibition above about 37%); conditions: Purified HCV NS3 helicase, Cy5-dT15 ssDNA binding fluorescence polarization; stronger effect = higher value; concentration not given here
# [12] = compounds altering Cy5-DNA-NS3h complex signal – biochemical, LOPAC1280, artefact control for HCV NS3 helicase inhibitor project (AID 687037; call rule not given here); conditions: Cy5-DNA-NS3h complex fluorescence interference counterscreen
# [13] = JHH-DIPG-1 glioma cell viability, MIPE5.0 library, CellTiter-Glo luminescence, qHTS (AID 1347067); conditions: JHH-DIPG-1 glioma viability, CellTiter-Glo ATP luminescence;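 further: cells exposed to compound for 48 hours before readout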
# [14] = growth inhibition of DIPG cells – cell-based, MIPE5.0 library, qHTS (AID 1347068; cut-off not given, nearly all actives have IC50 up to about 30 µM); conditions: SU-DIPG-XXV viability
# [15] = blockers of cellular phospholipid synthesis – cell-based, LOPAC library, screen 4, primary screen (AID 1347384; call rule not given here); conditions: animal cells, phospholipid biosynthesis inhibition screen; at 10 µM
# [16] = growth inhibition, single agents and combos, LFS_MB_1R, cell-based, cisplatin or BGB combos, synergistic combos for chromothripsis tumors (AID 1671452; in the data active means inhibition above about 80%;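 further: cells exposed for 96 hours before readout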); conditions: LFS_MB_1R medulloblastoma cells, stronger effect = higher value
# [17] = growth inhibition, MDA-MB-436, cell-based, BGB or cisplatin combos, synergistic combos for chromothripsis tumors (AID 1671458; call rule not given here;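 further: cells exposed for 96 hours; 0% = vehicle DMSO and 100% = killing by high DMSO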); conditions: MDA-MB-436 breast carcinoma growth inhibition, drug combinations, stronger effect = higher value
# [18] = BT084 cell growth, single and combined drugs, ICGC_MB145, cisplatin and BGB IC40 combos (AID 1671461; in the data active means inhibition above about 80%;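 further: cells exposed to drugs for 96 hours; 0% = vehicle DMSO and 100% = high DMSO full killing control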); conditions: BT084 medulloblastoma cells, drug combinations, stronger effect = higher value
# [19] = RCMB18 cell growth, single agent and combined, cisplatin and BGB IC40 combos (AID 1671462; in the data active means inhibition above about 80%;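 further: cells exposed to compound for four days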); conditions: RCMB18 medulloblastoma cells, stronger effect = higher value
# [20] = CRL1545 cell growth, single agent and combined, cisplatin and BGB IC20 combos (AID 1671464; in the data active means inhibition above about 80%;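 further: cells exposed to compound for 96 hours before readout; 0% = vehicle DMSO and 100% = high DMSO killing control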); conditions: CRL1545 osteosarcoma cells, stronger effect = higher value
# [21] = measured here: combination with cisplatin, at 0.5 µM
smiles,measurement,setting,value
CCCc1cc(=O)[nH]c(=S)[nH]1,rescue above control,[1],-2.2
same,inclusion score,[2],2
same,aggregation suppression score,[3],1.14
same,survival,[4],31.3 (inactive)
same,outcome,[5],inactive
same,outcome,[6],inactive
same,outcome,[7],inactive
same,outcome,[8],inactive
same,outcome,[9],inactive
same,outcome,[10],inactive
CC(C)C(=O)Nc1ccc([N+](=O)[O-])c(C(F)(F)F)c1,rescue above control,[1],0
same,aggregation suppression score,[3],0.664
same,survival,[4],18.4 (inactive)
same,inhibition,[11],-1% (inactive)
same,fluorescence ratio (interference),[12],1 (inactive)
same,outcome,[5],inactive
same,outcome,[6],inactive
same,AC50,[7],18.7 µM (active)
same,outcome,[10],inactive
same,outcome,[13],inactive
same,outcome,[14],inactive
same,outcome,[15],inactive
COc1c(N2CCNC(C)C2)c(F)cc2c(=O)c(C(=O)O)cn(C3CC3)c12 (centres undefined),outcome,[5],inactive
same,outcome,[6],inactive
same,outcome,[7],inactive
same,outcome,[8],inactive
same,outcome,[9],inactive
same,outcome,[10],inactive
same,outcome,[13],inactive
same,outcome,[14],inactive
same,inhibition,[16]; at 0.5 µM,-13.4% (inactive) and -12.7% (inactive)
same,inhibition,"[16]; measured here: combination with BGB IC40, at 0.05 µM",-24.8% and -10.4%
same,inhibition,[16]; [21],-39.4% and -1.15%
same,inhibition,"[16]; measured here: combination with cisplatin, at 5 µM",-37.1% and -28.2%
same,inhibition,[17]; at 0.5 µM,-1.19% (inactive) and -2.62% (inactive)
same,inhibition,"[17]; measured here: BGB combination, at 0.5 µM",3.75% and -2.36%
same,inhibition,"[17]; measured here: BGB combination, at 5 µM",-2.62% and -0.158%
same,inhibition,"[17]; measured here: cisplatin combination, at 0.5 µM",-6.86% and -4.47%
same,inhibition,"[17]; measured here: cisplatin combination, at 5 µM",-18.4% and -9.12%
same,inhibition,[18]; at 0.5 µM,11.1% (inactive) and -2.29% (inactive)
same,inhibition,"[18]; cisplatin combination, at 0.5 µM",-21.4% and -4.21%
same,inhibition,"[18]; cisplatin combination, at 5 µM",-1.24% and -0.514%
same,inhibition,"[18]; measured here: BGB IC40 combination 0.05 uM, at 0.05 µM",19.1% and 4.51%
same,inhibition,"[18]; single agent, at 5 µM",-3.66% and 0.545%
same,inhibition,[19]; at 0.5 µM,0.35% (inactive) and 3.27% (inactive)
same,inhibition,"[19]; cisplatin combo, at 5 µM",-46.2% and 7.98%
same,inhibition,"[19]; measured here: BGB IC40 combination, at 0.05 µM",-11.6% and -8.34%
same,inhibition,[19]; [21],-15.6% and 6.4%
same,inhibition,"[19]; single agent, at 5 µM",4.79% and -5.12%
same,inhibition,[20]; at 0.5 µM,-17.5% (inactive) and -1.12% (inactive)
same,inhibition,"[20]; measured here: with BGB IC20 combination, at 0.5 µM",-19.9% and -23.9%
same,inhibition,"[20]; measured here: with cisplatin IC20 combination, at 0.5 µM",-18.3% and 8.22%
same,inhibition,"[20]; single agent, at 0.05 µM",-13.6% and 2.79%
same,inhibition,"[20]; single agent, at 5 µM",-53.5% and 15.1%
CC(C[N+](C)(C)C)OC(N)=O (centres undefined),rescue above control,[1],20.6
same,inclusion score,[2],2
same,aggregation suppression score,[3],1.26
same,survival,[4],18.5 (inactive)
same,inhibition,[11],-2% (inactive)
same,fluorescence ratio (interference),[12],1 (inactive)
same,outcome,[5],inactive
same,outcome,[6],inactive
same,outcome,[7],inactive
same,outcome,[10],inactive
same,outcome,[13],inactive
same,outcome,[14],inactive
same,outcome,[15],inactive
O=C(C1CCCCC1)N1CC(=O)N2CCc3ccccc3C2C1 (centres undefined),rescue above control,[1],-8.41
same,inclusion score,[2],2
same,aggregation suppression score,[3],0.607
same,survival,[4],12.2 (inactive)
same,inhibition,[11],-3% (inactive)
same,fluorescence ratio (interference),[12],1 (inactive)
same,AC50,[5],26.3 µM (active)
same,outcome,[6],inactive
same,outcome,[7],inactive
same,outcome,[8],inactive
same,outcome,[9],inactive
same,outcome,[10],inactive
same,outcome,[13],inactive
same,outcome,[14],inactive
same,outcome,[15],inactive
CC(COc1ccccc1)N(CCCl)Cc1ccccc1 (centres undefined),rescue above control,[1],11.3
same,aggregation suppression score,[3],0.789
same,survival,[4],5.08 (inactive)
same,inhibition,[11],-1% (inactive)
same,fluorescence ratio (interference),[12],1 (inactive)
same,outcome,[5],inactive
same,outcome,[6],inactive
same,outcome,[7],inactive
same,outcome,[9],inactive
same,outcome,[10],inactive
same,outcome,[13],inactive
same,outcome,[14],inactive
CC(=O)CC(c1ccccc1)c1c(O)c2ccccc2oc1=O (centres undefined),rescue above control,[1],-6.3
same,inclusion score,[2],2
same,aggregation suppression score,[3],0.635
same,outcome,[5],inactive
same,outcome,[6],inactive
same,outcome,[8],inactive
same,outcome,[9],inactive
same,outcome,[10],inactive
same,outcome,[13],inactive
same,outcome,[14],inactive
